HPGD inh = qHTS Assay for Inhibitors of HPGD (15-Hydroxyprostaglandin Dehydrogenase); 15-hydroxyprostaglandin dehydrogenase [NAD(+)] (Homo sapiens), P15428; purified HPGD, NADH fluorescence kinetic, PGE2 substrate; Potency, µM, for inactives: at the top dose activity change, negative = inhibition, most hits filed as inhibitors; hit rate 4.3% among 150,000; further: potency means the concentration at half of the fitted maximal effect
Target sequence (P15428 whole entry, looked up): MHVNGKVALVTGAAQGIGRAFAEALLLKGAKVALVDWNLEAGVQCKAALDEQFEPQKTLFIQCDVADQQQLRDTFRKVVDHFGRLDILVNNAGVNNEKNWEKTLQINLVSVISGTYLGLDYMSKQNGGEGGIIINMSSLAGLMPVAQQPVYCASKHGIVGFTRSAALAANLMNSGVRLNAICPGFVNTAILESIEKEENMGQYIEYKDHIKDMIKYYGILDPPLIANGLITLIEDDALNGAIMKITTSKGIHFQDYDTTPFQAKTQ
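NADH formation kinetics: reaction with 30 uM PGE2 and 1 mM NAD+ (final), 20 nM enzyme, Tris-HCl pH 8 with Tween 20, after 15 min compound preincubation at room temperature. Fluorescence change, last versus first of five reads.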
ALDH1A1 block = qHTS Assay for Inhibitors of Aldehyde Dehydrogenase 1 (ALDH1A1); Aldehyde dehydrogenase 1A1 (Homo sapiens), P00352; Purified ALDH1A1, NADH fluorescence, propionaldehyde substrate; hit rate 7.3% among 220,000; Potency, µM (doses to about 75.3 µM), without a hit: top-dose activity, negative = inhibition, hits mostly inhibitors;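 further: potency means the concentration at half of the fitted maximal effect; plate controls were no enzyme wells and a reference inhibitor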
PNC inhibitor = High Content Assay for Compounds that inhibit the Assembly of the Perinucleolar Compartment; PC3M PTB-GFP, PNC prevalence imaging, 16 h; hits give low values; activity change (PNC), negative = inhibition, % at 10 µM; hit rate 3.1% among 140,000; AID 2417, 2010;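 active means readout at or below -70, meaning at least 70% loss of cells showing the perinucleolar compartment, a nuclear body marking cancer cells; inconclusive means readout between -30 and a set limit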;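 further: plate controls were DMSO wells for no effect and camptothecin positive control wells for full effect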
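Compounds are pinned in duplicate onto adhered PC3M cells stably expressing GFP-tagged PTB and incubated 16 h at 37 C. Cells are then fixed, nuclei stained with Hoechst, and PNC-positive cells counted.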
* marks the source's active call; other numbers are inactive results; ? = inconclusive; / = no result given; [ ] = another dose, or the depositor's remark. Sampled rows, rich in hits. Any-hit rate of the full collection: about 11%. Unless noted, the call rests on the fitted dose curve; in most records, active means well fitted inhibition curve with a large enough effect (not every such curve was filed as active); inconclusive means small, poorly fitted or top-dose-only effect, or another doubt; inactive means no such curve, though single readings can be large or run the other way. Unless noted, on the % scale 0 is the no-effect control and ±100 the full control effect.

SMILES	HPGD inh	ALDH1A1 block	PNC inhibitor
O=C(CNc1ccccc1)N/N=C/c1c[nH]c2ccccc12	0.13µM*	-3%	-119*
COc1ccc(NC(=O)/C(=C/c2ccc(OC(C)=O)c(OC)c2)NC(C)=O)cc1	-14%	4µM*	50
CCN(C(=O)COc1cccc2cccnc12)C1CCS(=O)(=O)C1 (stereo unspecified)	/	-11%	/
COc1ccc(Nc2nc(N3CCCCC3)c3ccccc3n2)cc1	?	13µM*	?
O=C(c1cccc(F)c1)N1CCN(Cc2ccco2)CC1	3%	-10%	-9
O=C(NCc1ccc(F)cc1)N[C@@H](Cc1ccccc1)C(=O)O	-3%	?	-127*
CC[C@H](NC(C)C)[C@H](O)c1ccc(O)c(O)c1	-3%	8%[20.9 µM]	/
CCCCNc1nc(=S)n(-c2ccccc2)c(C)c1C(C)=O	/	10%	/
Cc1ccc(NC(=O)CC2C(=O)N(Cc3ccccc3)C(=S)N2NC(=O)c2ccccc2)c(C)c1 (stereo unspecified)	-4%	-11%	?
Cc1cccc(CNc2nc(-c3ccoc3)nc3ccccc23)c1	-6%	-14%	/
CCN1C(=O)/C(=C\c2cccn2-c2ccc([N+](=O)[O-])cc2)N(CC)C1=S	-2%	13%	?
Cc1ccc(S(=O)(=O)NCC2CCC(C(=O)NCc3cccs3)CC2)cc1 (stereo unspecified)	/	0.79µM*	/
Cc1ccc(-c2nc(C)sc2CC(=O)Nc2cccc(C)c2C)cc1	/	-1%	?
Cc1ccc(OCC(=O)Nc2ccc(CN3CCCCC3)cc2)c(C)c1	/	-5%	/
CCOC(=O)c1ccccc1NC(=O)CSc1nc(N)cc(N)n1	0%	-8%	3
N#CCCN(Cc1ccccc1)C(=O)Nc1ccc(F)cc1	/	1%	/
C=CCNc1ncnc2sc(SC)nc12	/	9%	/
CN(C)c1ccc(-c2cncnc2NCc2cccnc2)cc1	/	10%	/
O=C1CCCc2[nH]c(-c3ccccc3)nc21	/	2%	/
CS(=O)(=O)N1CCN(c2ccccc2NC(=O)CSc2nnc(-c3ccco3)o2)CC1	-10%	13µM*	17
COc1cccc(NC(=O)CSc2nc3ccccc3cc2Cc2ccccc2)c1	-15%	6%	34
COc1cccc(NC(=O)N2CCCC2C(=O)NC2CC2)c1 (stereo unspecified)	-9%	22%	?
CS(=O)(=O)N1CCC[C@@]2(CCN(C(=O)Nc3ccccc3)C2)C1	-11%	26%	/
CCOC(=O)c1ccc(NC(=S)Nc2cccc(C)n2)cc1	-4%	3%	-85*
COc1ccc2c(c1)O/C(=C\c1sccc1C)C2=O	-26%	-4%	?
SMILES	HPGD inh	ALDH1A1 block	PNC inhibitor
CCCCCCC(C)OC(=O)c1ccccc1C(=O)O (stereo unspecified)	/	20%	/
Cc1nn(CC(=O)NCCCc2ccccc2)c(C)c1[N+](=O)[O-]	/	-7%	/
C=CCSC1=C(C#N)C(c2ccccc2)CC(=O)N1 (stereo unspecified)	1%	?	?
COc1cccc(-n2nnc3c(=O)n(Cc4c(F)cccc4Cl)cnc32)c1	28µM*	?	6
O=c1[nH]c2cc3c(cc2cc1CN(Cc1nnnn1CC1CCCO1)C1CCCCC1)OCO3 (stereo unspecified)	-20%	?	-8
Cc1ccc(NCc2ccc(O)c3ncccc23)cc1C	/	4%	/
CCSc1oc(-c2ccco2)nc1S(=O)(=O)c1ccc(F)cc1	?	25µM*	?
C=CCN1c2ccccc2[C@]23C[C@@H](C(=O)OC)N(S(=O)(=O)c4ccc(C#N)cc4)C2=NC(C(=O)OC)=C(C(=O)OC)[C@H]13	-4%	-3%[13.5 µM]	/
CCn1c(SCc2nc3cc(OC)c(OC)cc3c(=O)[nH]2)nc2ccccc21	/	-3%	/
Cc1ccc(S(=O)(=O)CCC(=O)c2ccc(O)cc2O)cc1	-22%	0.28µM*	-9
Cc1[nH][nH]c(=O)c1C(c1ccc(-c2ccc(Cl)c(Cl)c2)o1)c1c(C)[nH][nH]c1=O	?	10µM*	-3
CCC(C)C(=O)OC1CCC=C2C=CC(C)C(CCC3CC(O)CC(=O)O3)[C@@H]21 (stereo partly specified)	3%	-11%	/
CCn1c(SCC(=O)Nc2nnc(C)s2)nc2c(c1=O)SC(C)C2 (stereo unspecified)	-13%	4%	?
Cc1ccc(-n2cc[nH]c2=S)cc1C	22µM*	?	35
Cc1ccc(Nc2nc(CSc3nnnn3-c3ccccc3)cs2)cc1	-13%	8.9µM*	-13
O=C(N/N=C/c1ccc(N2CCOCC2)o1)c1ccccc1[N+](=O)[O-]	-19%	?	9
CC(C)Nc1ncnc2c1cnn2-c1ccccc1	?	?	-11
Cc1cc(Oc2ccccc2)nc(NCc2ccccc2)n1	-14%	-12%	7
Cn1ccnc1SCC(=O)Nc1ccc2c(c1)OCO2	/	14µM*	/
CCc1ccc(C(=O)Cn2ncc(Cl)c(Cl)c2=O)cc1	-2%	14µM*	6
Cc1sc2nc(CN3CCOCC3)nc(N3CCOCC3)c2c1C	-10%	14µM*	33
Cc1ccc(C(=O)NCCc2nnc3ccc(SCC(=O)Nc4c(C)cc(C)cc4C)nn23)cc1	-5%	30%	-9
CCOc1ccc(S(=O)(=O)N2CCOCC2)cc1[N+](=O)[O-]	/	-1%	/
NS(=O)(=O)c1ccc(NC(=S)NC2CCCCC2)cc1	/	-12%	/
CCOC(=O)/C=C1\SCC(=O)N1CCOc1cccc(Br)c1	-12%	-6%	8
SMILES	HPGD inh	ALDH1A1 block	PNC inhibitor
N/C(=N\OC(=O)Cc1cccs1)c1ccc(Br)cc1	-16%	-3%	27
COc1ccc(CCN(C)CC(O)c2ccccc2)cc1OC (stereo unspecified)	/	18µM*	/
C[C@@]1(C(NC(=O)c2cccs2)c2ccc(-c3ccccc3)cc2)C[C@H]1C1CCCCC1 (stereo partly specified)	-10%	6%	/
COc1ccc(/C(C)=N/N=C(\C)c2ccc(OC)cc2OC)c(OC)c1	1%	13%	7
CC(=O)Nc1sc2c(c1C#N)CCCCC2	-12%	?	11
CCn1cc(SCC(=O)N2CCOCC2)c2ccccc21	-4%	4%	?
Cc1ccc(S(=O)(=O)NC(=O)c2cccn2C)cc1	-13%	-7%	?
CCCC[C@@H]1CN2[C@H](c3ccc(Br)cc3)[C@H](C)CC[C@H]2C(=O)O1	/	-2%[13.5 µM]	/
N=C1C(c2ccccc2)=C(O)CN1NC(=O)c1ccc(Cl)cc1	/	-7%	/
CCCN1C(=O)/C(=C/c2ccco2)SC1=Nc1ccc(OC)cc1	-6%	13µM*	28
CC1CCCCN1C(=O)c1ccc(C(=O)N2CCCCC2C)cc1 (stereo unspecified)	?	-11%	1
CCOC(=O)Nc1c(C(=O)OC)[nH]c2cccc(OC)c12	-24%	?	28
COc1cc(C)ccc1OCCOCCOc1ccccc1[N+](=O)[O-]	-17%	-16%	2
CCCCOc1cccc(NC(=O)CSc2nccn2C)c1	-9%	0%	9

Screening data (PubChem)
